Unmarked numbers belong to inactive results. Results filed as inconclusive are left out. Where a call stands in place of a potency, no number is given. The source made the active and inactive calls. Unless noted, the call rests on the fitted dose curve; in most records, active means well fitted curve in the direction sought with a large enough effect in the repeat runs; inconclusive means weak or mixed curves; inactive means no such curve, though single readings can be large; an effect the other way counts as inactive or inconclusive.
How the values were obtained:
[1] = qHTS assay to identify small molecule antagonists of the TGF-beta/Smad signaling pathway - cell viability counter screen (AID 1346824); further: nearly all actives have a fitted effect of over 50% in size
Method in brief: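 SBE-bla HEK 293T cells, incubated overnight, then compound plus 0.25 ng/mL TGF-beta1 (stock added) for 5 hr at 37 C. Viability was read in the same wells by CellTiter-Glo luminescence after 30 min at room temperature.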

[2] = qHTS assay to identify small molecule agonists of the TGF-beta/Smad signaling pathway - cell viability counter screen (AID 1346829); further: top concentration of the series differs between compounds; nearly all actives have a fitted effect of over 45% in size
Method in brief: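 Luminescence from CellTiter-Glo, read after a 30 min room-temperature incubation, gives cell viability of SBE-bla HEK 293T cells treated 5 hr with compounds at 37 C.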

[3] = qHTS assay to identify small molecule agonists of the TGF-beta/Smad signaling pathway (AID 1346859; active means well fitted activation curve with a large enough effect in the signal ratio in the repeat runs, not every such curve was filed as active; the % refers to the signal ratio; further: series mostly up to about 77 µM)
Method in brief: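 HEK 293T cells stably carrying a beta-lactamase reporter driven by the Smad binding element were seeded overnight, exposed to DMSO-dissolved compounds for 5 hr at 37 C, 5% CO2, then loaded with FRET substrate for 2 hr at room temperature.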

[4] = Human pregnane X receptor (PXR) small molecule agonists, qHTS cell viability counter screen (AID 1346977); further: nearly all actives have a fitted effect of over 50% in size
Method in brief: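 PXR-Luc HepG2 cells in medium with 5% charcoal-stripped FBS were pre-incubated 5hr, then exposed to compounds for 24hr at 37C. Viability was read in the same wells by CellTiter-Fluor fluorescence, reagent added after 23hr with a 1hr incubation.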

[5] = Caspase-3/7 induction in HepG2 cells by small molecules, qHTS assay (AID 1346978); further: nearly all actives have a fitted effect of over 15% in size
Method in brief: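 Wild-type HepG2 cells, 2,000/well, settled 5 hr at 37 C and 5% CO2, then compound-treated for 17 hr; caspase-3/7 activity read by luminescent Caspase-Glo 3/7 after 30 min at room temperature.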

[6] = Caspase-3/7 induction in CHO-K1 cells by small molecules, qHTS cell viability counter screen (AID 1346979); further: nearly all actives have a fitted effect of over 35% in size
Method in brief: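 Wild-type CHO-K1 cells were seeded at 1,500 per well, rested 5hr at 37 C, then exposed to compounds in DMSO. After 16hr, CellTiter-Fluor reagent was added and fluorescence read 1hr later as the viability measure.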

[7] = Caspase-3/7 induction in CHO-K1 cells by small molecules, qHTS assay (AID 1346980); further: nearly all actives have a fitted effect of over 15% in size
Method in brief: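 Wild-type CHO-K1 cells exposed to compounds for 17hr at 37 C, 5% CO2. Caspase-3/7 activity then measured by Caspase-Glo 3/7 luminescence after 30min at room temperature.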

[8] = Caspase-3/7 induction in HepG2 cells by small molecules, qHTS cell viability counter screen (AID 1346981); further: series mostly up to about 92 µM; nearly all actives have a fitted effect of over 30% in size
Method in brief: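 Steps: seed 2,000 HepG2 cells per well; incubate 5 hr at 37 C; pin-add compounds in DMSO; incubate 16 hr; add CellTiter-Fluor; after 1 hr at 37 C and 5% CO2, read fluorescence.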

[9] = target: Nuclear receptor subfamily 1 group I member 2 (Homo sapiens) (UniProt O75469); assay: Human pregnane X receptor (PXR) small molecule agonists, qHTS assay (AID 1346982); further: nearly all actives have a fitted effect of over 35% in size
Sequence of Nuclear receptor subfamily 1 group I member 2 (Homo sapiens) (O75469 whole entry, looked up): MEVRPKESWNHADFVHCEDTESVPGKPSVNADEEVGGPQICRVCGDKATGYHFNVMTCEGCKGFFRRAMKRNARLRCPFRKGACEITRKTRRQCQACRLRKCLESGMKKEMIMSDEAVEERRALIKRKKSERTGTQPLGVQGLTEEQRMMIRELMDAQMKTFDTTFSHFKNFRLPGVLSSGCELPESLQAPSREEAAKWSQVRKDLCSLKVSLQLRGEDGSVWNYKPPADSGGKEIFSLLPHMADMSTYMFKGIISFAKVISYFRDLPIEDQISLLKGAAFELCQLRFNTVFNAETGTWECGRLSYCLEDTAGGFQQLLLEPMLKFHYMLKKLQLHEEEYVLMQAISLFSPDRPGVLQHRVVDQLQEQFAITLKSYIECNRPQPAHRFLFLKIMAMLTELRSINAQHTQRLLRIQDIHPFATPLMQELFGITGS
Method in brief: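 Agonist mode qHTS: PXR-Luc HepG2 cells plated 5 hr before DMSO-dissolved compounds were pinned in, cultured 24 hr at 37 C, 5% CO2; ONE-Glo luminescence readout.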

[10] = target: Cytochrome P450 2C9 (Homo sapiens) (UniProt P11712); assay: Cytochrome P450 Family 2 Subfamily C Member 9 (CYP2C9) small molecule antagonists: luciferase reporter qHTS assay (AID 1671198); further: nearly all actives have a fitted effect of over 50% in size; further: potency means the concentration at half of the fitted maximal effect
Sequence of Cytochrome P450 2C9 (Homo sapiens) (P11712 whole entry, looked up): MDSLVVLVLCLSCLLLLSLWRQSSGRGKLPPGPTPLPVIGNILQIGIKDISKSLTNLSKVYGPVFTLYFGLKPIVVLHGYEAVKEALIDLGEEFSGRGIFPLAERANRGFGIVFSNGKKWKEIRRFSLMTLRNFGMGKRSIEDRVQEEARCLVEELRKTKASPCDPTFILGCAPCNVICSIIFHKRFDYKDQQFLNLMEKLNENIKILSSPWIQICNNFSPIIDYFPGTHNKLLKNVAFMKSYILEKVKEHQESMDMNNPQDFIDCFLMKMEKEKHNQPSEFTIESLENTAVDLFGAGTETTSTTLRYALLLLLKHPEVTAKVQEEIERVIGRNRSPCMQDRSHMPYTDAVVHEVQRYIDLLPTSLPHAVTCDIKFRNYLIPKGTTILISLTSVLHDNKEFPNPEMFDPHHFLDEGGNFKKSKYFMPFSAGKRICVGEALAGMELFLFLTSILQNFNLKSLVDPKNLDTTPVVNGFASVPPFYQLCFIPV
Method in brief: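 P450-Glo proluciferin substrate with CYP2C9 enzyme; 10 min RT preincubation, then NADPH regeneration 1 h at 37C; luciferin detection reagent 20 min RT, luminescence in relative luminescence units.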

[11] = target: Voltage-gated inwardly rectifying potassium channel KCNH2 (Homo sapiens) (UniProt Q12809); assay: Human Ether-a-go-go-Related Gene (hERG) channel small molecule antagonists: fluorescence cell-based qHTS assay (AID 1671200); further: nearly all actives have a fitted effect of over 50% in size; further: potency means the concentration at half of the fitted maximal effect
Sequence of Voltage-gated inwardly rectifying potassium channel KCNH2 (Homo sapiens) (Q12809 whole entry, looked up): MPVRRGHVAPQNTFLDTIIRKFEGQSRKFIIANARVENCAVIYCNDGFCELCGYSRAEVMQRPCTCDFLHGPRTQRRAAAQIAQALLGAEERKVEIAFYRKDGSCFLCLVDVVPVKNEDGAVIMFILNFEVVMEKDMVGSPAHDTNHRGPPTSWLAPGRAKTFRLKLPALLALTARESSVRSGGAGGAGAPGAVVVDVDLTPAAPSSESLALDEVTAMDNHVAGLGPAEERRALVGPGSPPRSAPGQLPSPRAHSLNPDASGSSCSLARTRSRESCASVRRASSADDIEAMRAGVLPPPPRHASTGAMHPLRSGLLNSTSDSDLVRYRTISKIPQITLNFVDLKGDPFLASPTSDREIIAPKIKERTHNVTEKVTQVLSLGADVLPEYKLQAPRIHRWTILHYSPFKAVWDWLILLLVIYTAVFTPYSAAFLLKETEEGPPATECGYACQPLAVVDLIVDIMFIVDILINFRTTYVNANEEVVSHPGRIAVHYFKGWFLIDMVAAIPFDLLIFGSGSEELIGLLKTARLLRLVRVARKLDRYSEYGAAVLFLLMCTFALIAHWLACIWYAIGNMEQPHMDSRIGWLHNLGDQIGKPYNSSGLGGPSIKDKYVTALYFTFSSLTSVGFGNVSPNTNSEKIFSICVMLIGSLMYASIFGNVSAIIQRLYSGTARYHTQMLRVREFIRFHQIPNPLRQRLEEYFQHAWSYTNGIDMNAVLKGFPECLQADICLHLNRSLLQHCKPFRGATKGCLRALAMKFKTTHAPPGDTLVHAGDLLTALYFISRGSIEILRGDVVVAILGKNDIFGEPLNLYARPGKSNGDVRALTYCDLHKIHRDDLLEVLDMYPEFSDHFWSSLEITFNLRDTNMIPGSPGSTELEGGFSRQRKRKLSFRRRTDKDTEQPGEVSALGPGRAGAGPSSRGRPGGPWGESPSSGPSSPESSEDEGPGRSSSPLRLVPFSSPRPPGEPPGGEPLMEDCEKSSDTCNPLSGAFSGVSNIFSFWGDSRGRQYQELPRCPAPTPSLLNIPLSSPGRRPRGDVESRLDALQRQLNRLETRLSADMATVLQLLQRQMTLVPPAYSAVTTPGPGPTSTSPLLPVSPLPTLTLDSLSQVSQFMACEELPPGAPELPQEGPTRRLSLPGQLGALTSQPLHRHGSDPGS
Method in brief: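 U2OS cells expressing the channel were plated at 1000 cells/well, incubated overnight at 37 C, then loaded with FluxOR II thallium-sensitive dye for 1 h at room temperature in the dark, with a further 10 min at room temperature before stimulation.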

[12] = target: Cytochrome P450 3A4 (Homo sapiens) (UniProt P08684); assay: Cytochrome P450 Family 3 Subfamily A Member 4 (CYP3A4) small molecule antagonists: luciferase reporter qHTS assay (AID 1671201); further: nearly all actives have a fitted effect of over 50% in size; further: potency means the concentration at half of the fitted maximal effect
Sequence of Cytochrome P450 3A4 (Homo sapiens) (P08684 whole entry, looked up): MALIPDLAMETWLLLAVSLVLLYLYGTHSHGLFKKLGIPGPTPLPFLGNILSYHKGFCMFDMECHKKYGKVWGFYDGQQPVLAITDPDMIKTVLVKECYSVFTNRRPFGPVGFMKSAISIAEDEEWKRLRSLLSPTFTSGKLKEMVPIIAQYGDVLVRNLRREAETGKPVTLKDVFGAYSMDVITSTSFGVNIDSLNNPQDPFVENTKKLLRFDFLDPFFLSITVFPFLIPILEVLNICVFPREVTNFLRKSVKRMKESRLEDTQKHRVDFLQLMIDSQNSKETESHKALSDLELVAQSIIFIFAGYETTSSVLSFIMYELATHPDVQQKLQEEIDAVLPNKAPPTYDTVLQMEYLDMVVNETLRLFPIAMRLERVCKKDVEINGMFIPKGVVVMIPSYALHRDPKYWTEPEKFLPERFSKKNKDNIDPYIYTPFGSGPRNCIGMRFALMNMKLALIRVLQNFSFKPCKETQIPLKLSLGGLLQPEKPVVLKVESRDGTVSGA
Method in brief: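 P450-Glo CYP3A4 system with proluciferin substrate; compounds preincubated 10 min RT with enzyme-substrate mix, then NADPH regeneration added for 1 h RT. Detection reagent 20 min, luminescence read as relative luminescence units.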

[13] = target: Cytochrome P450 2C19 (Homo sapiens) (UniProt P33261); assay: Cytochrome P450 Family 2 Subfamily C Member 19 (CYP2C19) small molecule antagonists: luciferase reporter qHTS assay (AID 1671197); further: nearly all actives have a fitted effect of over 65% in size; further: potency means the concentration at half of the fitted maximal effect
Sequence of Cytochrome P450 2C19 (Homo sapiens) (P33261 whole entry, looked up): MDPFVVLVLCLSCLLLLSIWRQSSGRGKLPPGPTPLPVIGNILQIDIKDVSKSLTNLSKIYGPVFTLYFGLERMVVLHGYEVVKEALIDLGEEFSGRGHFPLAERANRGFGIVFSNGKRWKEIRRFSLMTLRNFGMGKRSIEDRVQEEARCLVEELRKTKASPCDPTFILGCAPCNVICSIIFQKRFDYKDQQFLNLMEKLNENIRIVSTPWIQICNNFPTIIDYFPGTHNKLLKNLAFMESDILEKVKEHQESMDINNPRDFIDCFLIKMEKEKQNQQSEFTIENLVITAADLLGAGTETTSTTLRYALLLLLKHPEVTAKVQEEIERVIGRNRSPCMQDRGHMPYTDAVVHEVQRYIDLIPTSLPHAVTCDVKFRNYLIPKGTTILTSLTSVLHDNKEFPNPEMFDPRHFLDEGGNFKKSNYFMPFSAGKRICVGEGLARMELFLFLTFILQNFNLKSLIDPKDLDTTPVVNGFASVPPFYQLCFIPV
Method in brief: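 CYP2C19 P450-Glo, 1536-well qHTS. Cpd + enzyme/proluciferin substrate 10 min RT; + NADPH regen, 37C 1 h; stop with luciferin detection reagent, 20 min RT, luminescence (RLU). Pos ctrl ketoconazole.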

[14] = target: Cytochrome P450 1A2 (Homo sapiens) (UniProt P05177); assay: Cytochrome P450 Family 1 Subfamily A Member 2 (CYP1A2) small molecule antagonists: luciferase reporter qHTS assay (AID 1671199); further: nearly all actives have a fitted effect of over 50% in size; further: potency means the concentration at half of the fitted maximal effect
Sequence of Cytochrome P450 1A2 (Homo sapiens) (P05177 whole entry, looked up): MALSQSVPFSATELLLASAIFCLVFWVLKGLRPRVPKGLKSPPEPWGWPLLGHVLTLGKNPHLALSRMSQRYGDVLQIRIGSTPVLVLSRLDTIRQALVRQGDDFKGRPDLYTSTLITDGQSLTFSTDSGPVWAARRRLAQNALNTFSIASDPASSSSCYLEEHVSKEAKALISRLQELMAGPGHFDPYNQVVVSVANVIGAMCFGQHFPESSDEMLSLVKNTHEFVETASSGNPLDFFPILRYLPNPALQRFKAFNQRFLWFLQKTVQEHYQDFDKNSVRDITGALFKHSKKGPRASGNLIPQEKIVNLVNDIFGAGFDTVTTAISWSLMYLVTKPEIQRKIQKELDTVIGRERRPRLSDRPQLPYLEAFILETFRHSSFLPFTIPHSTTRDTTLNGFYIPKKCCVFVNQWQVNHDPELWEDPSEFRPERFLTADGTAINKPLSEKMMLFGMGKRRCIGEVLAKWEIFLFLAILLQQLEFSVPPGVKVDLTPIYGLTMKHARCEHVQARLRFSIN
Method in brief: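 Inhibition of CYP1A2 conversion of proluciferin to luciferin, detected by luminescence. Reaction run 1 h at room temperature with NADPH regeneration after brief compound preincubation.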

[15] = target: Nuclear receptor subfamily 1 group I member 2 (Rattus norvegicus) (UniProt Q9R1A7); assay: Rat pregnane X receptor (rPXR) activation by small molecules, qHTS assay (AID 1346983); conditions: rPXR luciferase reporter cells, One-Glo luminescence, 24 h; max activation: stronger effect = higher value; further: nearly all actives have a fitted effect of over 20% in size
Sequence of Nuclear receptor subfamily 1 group I member 2 (Rattus norvegicus) (Q9R1A7 whole entry, looked up): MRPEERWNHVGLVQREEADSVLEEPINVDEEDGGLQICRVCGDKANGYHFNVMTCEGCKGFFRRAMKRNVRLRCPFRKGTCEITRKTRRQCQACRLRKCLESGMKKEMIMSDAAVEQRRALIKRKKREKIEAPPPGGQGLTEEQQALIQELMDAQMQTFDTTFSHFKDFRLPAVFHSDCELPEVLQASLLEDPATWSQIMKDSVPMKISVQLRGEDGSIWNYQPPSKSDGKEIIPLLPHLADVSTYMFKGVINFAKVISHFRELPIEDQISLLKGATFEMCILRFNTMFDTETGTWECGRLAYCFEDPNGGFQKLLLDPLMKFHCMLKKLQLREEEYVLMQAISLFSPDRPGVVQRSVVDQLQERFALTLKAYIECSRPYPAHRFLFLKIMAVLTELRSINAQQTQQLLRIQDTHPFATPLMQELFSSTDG
Method in brief: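 Cell-based rPXR activation assay: rPXR cells, 2,000 per well, rested 5hr at 37 C, then exposed to compounds in DMSO for 24 hr at 37 C. Luciferase activity read by One-Glo luminescence after 30 min at room temperature.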

[16] = target: Nuclear receptor subfamily 1 group I member 2 (Homo sapiens) (UniProt O75469); assay: Human pregnane X receptor (PXR) activation by small molecules, qHTS assay (AID 1346985); further: nearly all actives have a fitted effect of over 40% in size
Method in brief: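 DPX-2 cells (HepG2 co-transfected with a PXR response element and a CYP3A4-promoter luciferase construct) were seeded at 2,000 per well, rested 5 hr at 37C, then exposed to DMSO-dissolved compounds for 24 hr. Activation was read as luciferase luminescence.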

[17] = target: Thyrotropin-releasing hormone receptor (Homo sapiens) (UniProt P34981); assay: qHTS assay to identify small molecule antagonists of the thyrotropin-releasing hormone receptor (TRHR) signaling pathway (AID 1346877; active means well fitted inhibition curve with a large enough effect in the repeat runs, not every such curve was filed as active; further: series mostly up to about 51 µM)
Sequence of Thyrotropin-releasing hormone receptor (Homo sapiens) (P34981 whole entry, looked up): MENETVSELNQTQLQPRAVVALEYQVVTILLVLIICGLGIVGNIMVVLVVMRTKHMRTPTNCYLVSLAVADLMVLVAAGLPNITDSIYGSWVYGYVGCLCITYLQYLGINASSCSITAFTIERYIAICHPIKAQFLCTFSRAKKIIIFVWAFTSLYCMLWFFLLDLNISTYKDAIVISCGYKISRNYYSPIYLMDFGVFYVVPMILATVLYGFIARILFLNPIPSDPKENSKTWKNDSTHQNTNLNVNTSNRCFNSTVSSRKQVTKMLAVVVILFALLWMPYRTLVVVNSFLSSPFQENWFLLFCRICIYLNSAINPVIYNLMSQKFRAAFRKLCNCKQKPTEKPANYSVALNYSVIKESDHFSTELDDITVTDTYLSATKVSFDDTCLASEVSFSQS
Method in brief: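 Cells (TRHR-HEK293) are plated and kept 18 h at 37 °C/5% CO2. A calcium-sensitive dye is added for 2 h, compound follows for 5 min at room temperature, and TRH is then given at 1 nM final.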

[18] = target: Thyrotropin-releasing hormone receptor (Homo sapiens) (UniProt P34981); assay: qHTS assay to identify small molecule agonists of the thyrotropin-releasing hormone receptor (TRHR) signaling pathway (AID 1346891; calls by dose curve; further: series mostly up to about 58 µM)
Method in brief: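 TRHR-expressing HEK293 cells were plated 18 h at 37 °C/5% CO2, loaded with calcium dye 2 h at 37 °C, then given compound in DMSO; fluorescence was read kinetically for 3 min at 1 s intervals.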

[19] = target: Cytochrome P450 2D6 (Homo sapiens) (UniProt P10635); assay: Cytochrome P450 Family 2 Subfamily D Member 6 (CYP2D6) small molecule antagonists: luciferase reporter qHTS assay (AID 1671196); further: nearly all actives have a fitted effect of over 50% in size; further: potency means the concentration at half of the fitted maximal effect
Sequence of Cytochrome P450 2D6 (Homo sapiens) (P10635 whole entry, looked up): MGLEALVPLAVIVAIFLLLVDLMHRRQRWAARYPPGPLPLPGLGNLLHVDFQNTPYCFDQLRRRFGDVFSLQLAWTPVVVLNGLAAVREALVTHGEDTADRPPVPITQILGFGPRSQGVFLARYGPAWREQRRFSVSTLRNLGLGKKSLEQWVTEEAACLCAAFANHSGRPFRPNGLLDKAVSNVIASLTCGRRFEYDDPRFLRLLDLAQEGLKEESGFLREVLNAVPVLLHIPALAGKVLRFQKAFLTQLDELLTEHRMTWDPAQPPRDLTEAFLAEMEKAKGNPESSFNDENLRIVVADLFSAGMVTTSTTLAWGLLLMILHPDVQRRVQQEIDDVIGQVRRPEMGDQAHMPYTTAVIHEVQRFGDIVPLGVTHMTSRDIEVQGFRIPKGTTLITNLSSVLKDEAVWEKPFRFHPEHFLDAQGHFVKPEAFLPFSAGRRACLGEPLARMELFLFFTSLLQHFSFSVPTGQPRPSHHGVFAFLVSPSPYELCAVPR
Method in brief: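 P450-Glo format: CYP2D6 converts a proluciferin substrate to luciferin in an NADPH-driven reaction lasting 1 h at room temperature. Light output, proportional to CYP2D6 activity, reflects interference by test chemicals.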

[20] = target: Nuclear receptor subfamily 1 group I member 2 (Homo sapiens) (UniProt O75469); assay: CYP3A4 induction through human pregnane X receptor (PXR) by small molecules, qHTS assay (AID 1346984); further: nearly all actives have a fitted effect of over 40% in size
Method in brief: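 Steps: seed DPX-2 cells, 5 hr at 37C; pin-transfer compounds; 24 hr at 37C; add Luciferin-IPA (3uM final), 3 hr at 37C; add One-Glo, 30 min RT; read luminescence.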

Structure (SMILES)	outcome [1]	outcome [2]	outcome [3]	Potency [4]	outcome [5]	Potency [6]	outcome [7]	Potency [8]	Potency [9]	Potency [10]	Potency [11]	Potency [12]	Potency [13]	Potency [14]	max activation [15] [%]	Potency [16]	outcome [17]	outcome [18]	Potency [19]	outcome [20]
CCCO	inactive	inactive	inactive	inactive	inactive	inactive	inactive	inactive	inactive	inactive	inactive	inactive	–	–	–	–	–	–	–	–
CCCCCCCC/C=C\CCCCCCCC(=O)OC[C@@H](O)[C@H]1OC[C@H](O)[C@H]1O	inactive	inactive	inactive	inactive	–	inactive	inactive	inactive	inactive	–	inactive	inactive	inactive	inactive	–	–	–	–	–	–
NCCc1ccn[nH]1	inactive	inactive	inactive	inactive	inactive	–	inactive	inactive	–	inactive	inactive	inactive	–	inactive	-4.71	inactive	–	–	–	–
CC(C)CCC(=O)CCC(C)C	inactive	inactive	–	inactive	inactive	inactive	inactive	inactive	inactive	inactive	inactive	inactive	inactive	39.9 µM (active)	–	–	inactive	inactive	inactive	–
C=CCOc1c(Br)cc(C(C)(C)c2cc(Br)c(OCC=C)c(Br)c2)cc1Br	inactive	inactive	inactive	inactive	–	–	inactive	–	–	inactive	inactive	inactive	–	inactive	–	–	–	–	inactive	–
CCN(CCC#N)c1ccccc1	inactive	inactive	inactive	inactive	inactive	inactive	inactive	inactive	–	–	inactive	inactive	–	31.7 µM (active)	–	–	–	–	–	–
C=CCOc1cc(Cl)ccc1C(=O)NCCN(CC)CC	inactive	inactive	inactive	inactive	–	inactive	inactive	inactive	inactive	inactive	9.52 µM (active)	17.4 µM (active)	6.92 µM (active)	–	–	–	–	–	0.275 µM (active)	–
O=C1CC[C@H](C(=O)N2CCCCC2)N1	inactive	inactive	inactive	inactive	inactive	inactive	inactive	inactive	–	–	inactive	inactive	–	–	–	–	–	–	inactive	–
CC(C)(c1ccc(Oc2ccc3c(c2)C(=O)OC3=O)cc1)c1ccc(Oc2ccc3c(c2)C(=O)OC3=O)cc1	inactive	inactive	inactive	inactive	inactive	–	inactive	–	–	–	inactive	inactive	inactive	–	–	–	–	–	39.7 µM (active)	–
CN=C(NC#N)NCCSCc1csc(N=C(N)N)n1	inactive	inactive	inactive	inactive	inactive	inactive	inactive	inactive	–	–	inactive	–	–	–	–	–	–	–	–	–
OC(CCN1CCCCC1)(c1ccccc1)c1ccccc1	inactive	inactive	inactive	–	inactive	inactive	inactive	inactive	inactive	inactive	9.52 µM (active)	inactive	–	inactive	-1.14	–	–	–	1.38 µM (active)	–
CCOC(=O)C(C)(C)C	inactive	inactive	inactive	inactive	inactive	inactive	inactive	inactive	inactive	inactive	inactive	inactive	inactive	inactive	–	–	–	–	–	–
C=C[Si](C)(C)O[Si](C)(C)C=C	inactive	inactive	inactive	inactive	inactive	inactive	inactive	–	inactive	inactive	inactive	inactive	inactive	inactive	–	–	–	–	–	–
Nc1ccc(S(=O)(=O)Nc2ccccn2)cc1	inactive	inactive	inactive	inactive	inactive	–	inactive	inactive	inactive	inactive	inactive	–	–	–	-1.43	inactive	–	–	inactive	inactive
CCCCC(C)C(=O)O (stereo not drawn)	inactive	inactive	inactive	inactive	inactive	inactive	inactive	–	inactive	–	inactive	inactive	39.9 µM (active)	39.9 µM (active)	–	–	–	–	inactive	–
CO[Si](CCCS)(OC)OC	inactive	inactive	inactive	inactive	–	inactive	inactive	inactive	inactive	inactive	inactive	–	inactive	inactive	–	–	–	–	inactive	–
CCCCOC(=O)[C@@H](C)Oc1ccc(Oc2ccc(C(F)(F)F)cn2)cc1	inactive	inactive	inactive	inactive	inactive	inactive	inactive	inactive	–	16 µM (active)	–	–	25.3 µM (active)	20.1 µM (active)	–	–	–	–	inactive	–
CCCC(C)CC (stereo not drawn)	inactive	inactive	inactive	inactive	–	inactive	inactive	inactive	inactive	inactive	inactive	inactive	–	35 µM (active)	–	–	–	–	inactive	–

Source: PubChem BioAssay (Tox21)
